# Source: PubChem (several laboratories)
# Hits are enriched below; roughly 3.7% of the tested compounds scored in any of these assays.
# Kir21 block: inhibitors of mouse Kir2.1 inward-rectifier potassium channel; Inward rectifier potassium channel 2 (Mus musculus), P35561; HEK293-Kir2.1, FluxOR thallium flux fluorescence; active compounds read low; actives 0.85% (n = 310,000); B-score at 10 µM;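 active = fluorescence ratio B-score at or below minus 3 SD of library scores, with starting-brightness B-score within 2 SD, cut at about -4.2 in these data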;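 also: channel flux triggered by added potassium and thallium sulfate stimulus; B-score of peak minus minimum fluorescence over baseline after thallium stimulus; more negative B-score means stronger Kir2.1 block with less thallium influx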
# CHT block: inhibitors of human choline transporter CHT; High affinity choline transporter 1 (Homo sapiens), Q9GZV3; CHT-expressing cells, membrane potential dye, choline response; active compounds read low; B-score at 10 µM; actives 0.86% (n = 310,000);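 active = B-score over 3 SD under the library average, and starting fluorescence ratio not unusually high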;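 also: choline stimulus applied at its EC90 after an EC20 pre-addition; B-score computed on integrated fluorescence ratio after choline addition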
# ANO1 activ: TMEM16A chloride channel activators or potentiators, primary screen, cell-based, HTS; Anoctamin-1 (Mus musculus), Q8BHY3; HEK293 TMEM16A/YFP-H148Q/I152L, iodide quench fluorescence; active compounds read low; B-score at 10 µM; actives 0.3% (n = 340,000); AID 623877, 2012;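 active = fluorescence-ratio B-score plate-corrected deviation score at least 3 library SD below zero, with starting fluorescence score within 5 deviations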;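 also: channel opened by trigger with iodide after compound preincubation; score built on the fluorescence ratio of max minus min over baseline; more negative score means more quench and so TMEM16A activation or potentiation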
# GPR7 antag: GPR7 receptor antagonists, primary screen, cell-based, fluorescence, single concentration; actives 1.1% (n = 290,000); inhibition, % at 4.4 µM; Neuropeptides B/W receptor type 1 (Homo sapiens), P48145; GPR7-expressing cells, fluorescence antagonist assay; AID 1861, 2009; in the data active = inhibition above about 16%, passing the limit was not always enough;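 also: cells stimulated with the agonist NPW; 0% = agonist with vehicle and 100% = vehicle without agonist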
# TMEM16A inh: TMEM16A chloride channel inhibitors, primary screen, cell-based, HTS; normalized B-score (activity score, 25-100; higher = stronger inhibition) at 10 µM; Anoctamin-1 (Mus musculus), Q8BHY3; HEK293 TMEM16A/YFP iodide influx fluorescence, ionomycin; actives 1.2% (n = 310,000);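 active = ratio plate-corrected score three or more library SD toward inhibition, starting fluorescence score within five deviations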;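 also: score derived from kinetic fluorescence span divided by baseline fluorescence per well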
# CHT PAM: CHT positive allosteric modulators, primary screen, cell-based, membrane potential dye, choline EC20. actives 0.49% (n = 310,000). High affinity choline transporter 1 (Homo sapiens), Q9GZV3. B-score at 10 µM. CHT-expressing cells; active compounds read high; LV-AA mutant CHT in HEK293 cells;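 active = initial fluorescence not abnormally high and integrated response B-score, plate-corrected, over 3 SD above library mean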
# TMEM16A reconf: TMEM16A chloride channel inhibitors, confirmation, cell-based, re-confirmation; shares compounds with TMEM16A inh; HEK293 TMEM16A/YFP-H148Q, iodide quench fluorescence; ionomycin added to raise cell calcium; AID 652189, 2013; inhibition, % at 10 µM; actives 39% (n = 2,300);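 active = mean duplicate percent inhibition, scaled so buffer wells are 0 and the reference blocker 100, over three buffer SD above buffer mean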
# HEK293 Ca mobil: calcium mobilization in TMEM16A/YFP HEK293 cells, confirmation, counter-screen for TMEM16A inhibitor project | shares compounds with TMEM16A inh | Fluo4 calcium mobilization | calcium response (% of ionomycin), % at 10 µM | actives 2% (n = 2,300) | AID 652231, 2013;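 active = duplicate-averaged calcium signal over 20% of the ionomycin maximum, relative to buffer baseline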;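 also: each well's signal is peak minus trough fluorescence divided by its pre-addition baseline; 0% = buffer wells and 100% = ionomycin wells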
# Parental YFP cnt: iodide YFP quench changes in parental YFP-HEK293, counter-screen for TMEM16A inhibitor project, cell-based; AID 652233, 2013; YFP ratio F(max-min)/F0 at 10 µM; 2,300 tested, under 10 active; ionomycin; shares compounds with TMEM16A inh;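 active = yellow fluorescent protein signal ratio exceeding the buffer control mean by over 5 SD of those controls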;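 also: ratio is mean of duplicate wells from kinetic YFP trace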
# ClC-1 inh: ClC-1 chloride channel inhibition, selectivity assay for TMEM16A inhibitor project, cell-based, voltage-dependent ClC-1; shares compounds with TMEM16A inh; CHO ClC-1-YFP, iodide influx fluorescence quench; iodide control reads 0, buffer control 100; ratio percent, % at 10 µM; 2,300 tested, under 10 active;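 active = duplicate-mean ratio percent above the mean of iodide-only control wells, which defines zero, plus 5 of their SD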;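 also: higher percent means stronger block of ClC-1 iodide influx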
# An asterisk follows results filed as active; i = inactive; x = not tested or not shown.
SMILES,Kir21 block,CHT block,ANO1 activ,GPR7 antag,TMEM16A inh,CHT PAM,TMEM16A reconf,HEK293 Ca mobil,Parental YFP cnt,ClC-1 inh
COC(=O)c1cccc(C(=O)N2CCCC(Nc3ccc(C)c(C)c3)C2)c1 (stereo unspecified),-1.8,i,i,-4,i,i,x,x,x,x
CCc1noc(C)c1C(=O)Nc1cc(Cl)ccc1N1CCOCC1,-0.75,i,i,x,i,i,x,x,x,x
Cc1nnsc1C(=O)NC1CCCc2c1cnn2-c1ccc(C(C)(C)C)cc1 (stereo unspecified),2.6,i,i,15,25*,i,20%*,i,-1.2,-14
O=C(Nc1nnc(C(F)(F)F)s1)c1ccc(Br)s1,0.37,i,i,5,100*,i,26%*,i,-0.93,-16
COc1ccc(CN2CCC(n3nccc3NC(=O)c3cccc(F)c3)CC2)cc1O,0.6,i,i,-10,i,i,x,x,x,x
CCCOc1ccc(C(=O)Nc2ccc(CN3CCOCC3)cc2)cc1,0.75,i,i,-11,i,i,x,x,x,x
CNC(=O)Nc1cccc(-c2cc(-c3c(Cl)cccc3Cl)no2)c1,0.49,i,i,-14,100*,i,26%*,i,-0.83,-4
COc1ccc(N=c2oc3c(OC)cccc3cc2C(=O)NCc2ccco2)cc1OC,x,i,i,5,i,i,i,i,-1.1,2
COc1ccc(-c2csc(NC(=O)CSc3nc(SC)ns3)n2)cc1,-1.3,i,i,4,100*,i,21%*,i,-1,-6
O=C(CNc1cccc(S(=O)(=O)N2CCCC2)c1)Nc1cccc(Br)c1,-0.96,i,i,x,25*,i,16%*,i,-0.97,-18
Cc1ccc(-c2noc(CCCC(=O)NC3CCCCC3)n2)cc1,-0.04,i,i,15,25*,i,i,i,-1.2,-16
O=C(NCCS(=O)(=O)NCc1ccc2c(c1)OCO2)c1ccccc1,-0.16,i,i,x,i,i,x,x,x,x
O=C(CCc1ccc(S(=O)(=O)N2CCOCC2)cc1)Oc1ccccc1,-0.65,i,i,3,25*,i,i,i,-1.2,-1
NS(=O)(=O)c1ccc2c(c1)C1C=CCC1C(C1CC=CCC1)N2 (stereo unspecified),-0.02,i,i,-6,100*,i,i,i,-0.83,-7
CC(NC(=O)CN(C)Cc1cccc(Cl)c1)c1ccccc1 (stereo unspecified),-1.9,i,i,6,i,i,x,x,x,x
CCOc1ccc(N(CC(=O)Nc2ccc(OC)cc2)S(=O)(=O)c2c(C)noc2C)cc1,0.03,i,i,-13,i,i,x,x,x,x
Cc1ccc(S(=O)(=O)N2CCC(C(=O)Nc3nnc(C)s3)CC2)cc1,-1.2,i,i,0,i,i,x,x,x,x
O=C(c1ccc(-c2ccccc2)cc1)C1CCCN(C(=O)c2ccncc2)C1 (stereo unspecified),0.73,i,i,25,i,i,x,x,x,x
